The full list was thinned out, with hits kept by preference.
VHR inh color = VHR1 phosphatase inhibitors, primary screen, biochemical, colorimetric, HTS | Dual specificity protein phosphatase 3 (Homo sapiens), P51452 | recombinant VHR phosphatase, colorimetric substrate read-out | inhibition, % at 20 µM | hit rate 0.7% among 50,000 | AID 1992, 2009; in the data active means inhibition above about 60%
An asterisk follows results filed as active.

SMILES | VHR inh color
COCCOC(=O)C1=C(C)NC2=C(C(=O)CCC2)C1c1cccc(Cl)c1 (stereo not given) | -8
COc1cccc(-n2c(/C=C/c3c(C)[nH]c4ccccc34)nc3ccccc3c2=O)c1 | 76*
O=C1CC(c2ccccc2)CC2=C1C(c1coc3ccccc3c1=O)Nc1ccccc1N2 (stereo not given) | 112*
COc1ccc(N2C(=O)NC(=O)/C(=C/c3ccc(-c4cccc(Cl)c4)o3)C2=O)cc1 | 6
CCCN(CCC)C(=O)c1cnn(-c2ccccc2)c1NC(=O)c1cccc(F)c1 | 19
O=C(NCc1cccnc1)c1ccc(C#Cc2ccccc2)cc1 | -6
COc1cccc(NC(=O)C2C3CCC4C(CCC32)C4(Cl)Cl)c1 (stereo not given) | 2
Cc1cc(NS(=O)(=O)c2ccc(NC(=O)c3cc(Cl)cc(Cl)c3)cc2)no1 | -28
O=C1CC(c2ccc(Cl)cc2)CC2=C1C(c1ccc3c(c1)OCO3)Nc1ccccc1N2 (stereo not given) | -20

Screening data deposited in PubChem BioAssay by Sanford-Burnham Center for Chemical Genomics.
